# Measurements taken from PubChem BioAssay (NCATS).
# Records with an inconclusive call do not appear. A call without a number means that no potency is given here. Active and inactive are the calls of the source. The call rests on the fitted dose curve; in most records, active means well fitted curve in the direction sought with a large enough effect; inconclusive means small, poorly fitted or top-dose-only effect, or another doubt; inactive means no such curve, though single readings can be large; an effect the other way counts as inactive or inconclusive.
# Assays:
# [1] = target: Aldehyde dehydrogenase, mitochondrial (Homo sapiens) (UniProt P05091); assay: qHTS for Inhibitors of the Aldehyde Dehydrogenase Family (ALDH2) Primary screen (AID 2061308); further: nearly all actives have a fitted effect of over 55% in size; further: potency means the concentration at half of the fitted maximal effect
# [2] = target: Retinaldehyde dehydrogenase 3 (Homo sapiens) (UniProt P47895); assay: qHTS for Inhibitors of the Aldehyde Dehydrogenase Family (ALDH1A3) Primary screen (AID 2061315)
SMILES,Potency [1],Potency [2]
COc1ccc(C2Nc3ccccc3C(=O)N2Cc2cccc(OC)c2OC)cc1COc1c(C)cc(NC(C)=O)cc1C (stereo unspecified),inactive,inactive
CCOC(=O)CC(=O)Nc1ncnc2c1C(c1ccccc1)c1c(ccc3ccccc13)O2 (stereo unspecified),inactive,inactive
O=C1CCCC2=C1C1(CCCOC1)N=C(Nc1nc3ccccc3o1)N2 (stereo unspecified),inactive,inactive
C#CCCC(=O)Nc1sc2c(c1-c1nc3ccccc3s1)CCNC2,inactive,inactive
CC(C)(C)OC(=O)N1CCN(c2ccc(NCc3ncc(-c4ccc(C#N)cc4)s3)cc2)CC1,4.47 µM (active),inactive
CC(=O)Nc1sc2c(c1-c1ccc3nsnc3c1)CCNC2,inactive,inactive
O=C(Nc1nnc(-c2ccncc2)s1)Nc1ccc(Cl)cc1Cl,inactive,inactive
O=C1CCc2cc(S(=O)(=O)Nc3ccc(-c4ccccc4)cc3)ccc2N1,inactive,inactive
COc1cccc(CNc2ccc(S(=O)(=O)Nc3ccc(N4CCNCC4)cc3)cc2)c1O,inactive,inactive
COC(=O)c1ccc(N2CCN(S(=O)(=O)c3ccc4c(c3)CC(=O)N4)CC2)cc1,inactive,inactive
O=[S+]([O-])(c1ccc2c(c1)OCCO2)N1CCN([S+](=O)([O-])c2c(F)cc(Br)cc2F)CC1,inactive,inactive
O=C(NCCCn1ccnc1)c1nn2c(C(F)(F)F)cc(-c3ccc(Br)cc3)nc2c1Cl,inactive,inactive
CCn1c2ccccc2c2cc(Nc3ccnc(NCCCN4CCOCC4)n3)ccc21,inactive,inactive
Cc1cccc(-c2nnc(C)n2CCCn2ccnc2)c1[N+](=O)[O-],inactive,inactive
Oc1cc(-c2ccc(N3CCCCC3)nc2)cc2cccnc12,inactive,inactive
COc1ccc(C(=O)Nc2nc(-c3ccccc3)cs2)c(OC)c1,inactive,inactive
Cc1cc2c(s1)c1cnn(Cc3cc(F)c(F)cc3F)c(=O)c1n2C,inactive,inactive
Cc1nc(NCc2ccccc2)c2nc(-c3ccccc3)n(CCCN3CCCCC3C)c2n1 (stereo unspecified),inactive,inactive
O=C(c1ccc[nH]1)c1cc(Cl)ccc1NC(=O)[C@@H]1CCCN1,inactive,inactive

SMILES,Potency [1],Potency [2]
CC(C)C[C@@H]1NC(=O)[C@@H](Cc2ccccc2)NC(=O)C(CCCCCC(=O)C2CO2)NC(=O)[C@@H]2CCCCN2C1=O (stereo partly specified),inactive,inactive
O=C(O)c1ccc2c(c1)C(=O)N([C@@H](C(=O)O)C(c1ccccc1)c1ccccc1)C2=O,inactive,inactive
Cc1ccc(S(=O)(=O)Nc2ccccc2C(=O)Nc2ccc(-c3ccccc3)cn2)cc1,inactive,inactive
COc1cccc(CNc2ccc(S(=O)(=O)Nc3ncc(C)s3)cc2)c1O,inactive,inactive
Nc1ccc(-c2nnc(NC(=O)Nc3ccc(Cl)c(Cl)c3)s2)cc1,inactive,inactive
Fc1ccc(Nc2nc(-c3ccncc3F)nc3ccccc23)cc1F,inactive,inactive
CC(=O)Nc1sc2c(c1-c1ccc(F)cc1)CCNC2,inactive,inactive
CCc1ccc(NC(=O)c2[nH]c(C)c(C(C)=O)c2C)cc1S(=O)(=O)Nc1ccc(C#N)cc1,inactive,inactive
CCOc1ccc(CNc2ccc(-c3nc4ccccc4[nH]3)cc2)cc1,inactive,inactive
O=C1CCCC2=C1C1(CCCC1)N=C(Nc1nc3ccccc3o1)N2,inactive,inactive
Cn1c2cc(Br)sc2c2cnn(Cc3ccc(F)cc3F)c(=O)c21,inactive,inactive
Cc1cccc(-n2cnc3cc(C(=O)NC(C)(C)C)ccc32)c1,inactive,inactive
Fc1cc(Nc2nc(-c3ccncc3)nc3ccccc23)ccc1-c1cccc(OC(F)F)c1,inactive,inactive
CCOc1ccc(C(=O)Nc2ccc(-c3nc4ccccc4o3)cc2)cc1[N+](=O)[O-],inactive,inactive
COc1cccc(C2C(C#N)=C(NC(=O)CCc3ccccc3)Oc3ccc4ccccc4c32)c1 (stereo unspecified),inactive,inactive
O=C(NCCc1ccc(OCC(F)(F)F)c(OCC(F)(F)F)c1)c1cc2sccc2n1Cc1ccccc1,inactive,inactive
O=C(NCCc1nc2ccccc2n1CCOc1ccc(Cl)cc1)C1CCCCC1,inactive,inactive
Cc1cc2c(s1)c1cnn(Cc3c(F)ccc(F)c3F)c(=O)c1n2C,inactive,inactive
C[C@H]1CC[C@@]2(OC1)O[C@H]1CC3[C@@H]4CC[C@@H]5C[C@@H](O[C@@H]6O[C@H](CO)[C@@H](O[C@@H]7O[C@H](CO[C@@H]8OC[C@@H](O)[C@H](O)[C@H]8O)[C@@H](O[C@@H]8O[C@H](CO)[C@H](O)[C@H](O)[C@H]8O)[C@H](O)[C@H]7O)[C@H](O)[C@H]6O)CC[C@]5(C)C4CC[C@]3(C)[C@H]1[C@@H]2C (stereo partly specified),inactive,inactive
